# A selection: hits, their analogues and other compounds. The true share with any hit is near 4.5%.
# DAX1 inh-1: inhibitors of DAX1 repression of SF-1 activated StAR promoter; AID 652010; HEK293T StAR-luciferase reporter, SF-1/DAX-1 repression relief; inhibition, % at 6.8 µM; 370,000 compounds, 1.1% hits;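 active = inhibition above the mean over all tested compounds plus 3 SD, cut at about 3.6% in these data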;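 note: 0% = DAX-1 cells with DMSO and 100% = cells lacking DAX-1 with DMSO; higher inhibition means more luminescence from relief of DAX-1 repression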
# hgDAF-12 ag: activates the H. glycines DAF-12 receptor ligand-binding domain. AID 687014. 370,000 compounds, 1.8% hits. activation, % at 6.8 µM. HEK293 GAL4-hgDAF12 UAS-luciferase reporter, agonist luminescence; normalized to butyrate control;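 active = activation above a cutoff set at the mean of all screened compounds plus 3 SD, cut at about 10% in these data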;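 note: 0% = DMSO wells and 100% = sodium butyrate wells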
# ssDAF12 agonist: activators of S. stercoralis DAF-12 nuclear receptor. AID 652126. 370,000 compounds, 1% hits. HEK293 ssDAF-12/GRIP1 lit1-tk-luc reporter, luminescence; % of 3 µM dafachronic acid response. activation, % at 6.8 µM;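 active = activation above the mean over all tested compounds plus 3 SD, cut at about 0.9% in these data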;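 note: 0% = DMSO-only wells and 100% = 3 µM delta7-dafachronic acid wells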
# hcDAF12 agonist: activates DAF-12 receptor from parasite H. contortus | HEK293 hcDAF-12 lit1-tk-luc reporter, luminescence; 0% DMSO, 100% Δ7-dafachronic acid | AID 652067 | 370,000 compounds, 1.4% hits | activation, % at 6.8 µM;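 active = activation above the mean of all tested compounds plus 3 SD, cut at about 5.5% in these data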;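 note: 100% = response to 3 µM Δ7-dafachronic acid high control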
# DAX1 inh-2: inhibitors of human orphan nuclear receptor DAX1 (NR0B1); inhibition, % at 6.75 µM; 340,000 compounds, 0.99% hits; HEK293 Gal4-DAX1 luciferase reporter, luminescence; AID 504766; P51843;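 active = inhibition above the mean over all tested compounds plus 3 SD, cut at about 4.2% in these data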;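 note: 0% = DAX1-transfected cells with DMSO and 100% = empty-vector control cells with DMSO; inhibition shows as a rise in luminescence from relieved DAX1 repression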
# Target sequence (P51843 207-470 limits assumed): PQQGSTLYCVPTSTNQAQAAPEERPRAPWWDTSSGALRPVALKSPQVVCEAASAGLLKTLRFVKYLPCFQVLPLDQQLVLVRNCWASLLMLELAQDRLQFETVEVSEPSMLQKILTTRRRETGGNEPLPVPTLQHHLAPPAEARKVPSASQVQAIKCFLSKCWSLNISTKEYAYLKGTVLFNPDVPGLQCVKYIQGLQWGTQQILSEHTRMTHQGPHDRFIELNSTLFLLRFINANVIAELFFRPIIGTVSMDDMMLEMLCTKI
# FXN GAA850 act: activators of GAA850 frataxin (FXN) promoter. AID 540364. HEK293 lucGAA850 FXN promoter luciferase reporter, 24 h; percent of 10 µM SAHA response. activation, % at 6 µM. 360,000 compounds, 0.56% hits;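 active = activation above the average of all compounds screened plus 3 SD, cutoff fixed separately per campaign, cut at about 7.5% in these data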;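 note: 0% = DMSO wells and 100% = 10 µM SAHA wells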
# GAA30 FXN cntr: activates GAA30 frataxin promoter, counter-screen for GAA850 activators | shares compounds with FXN GAA850 act | HEK293 lucGAA30 FXN promoter luciferase, 24 h; DMSO = 0%, 5 µM ipriflavone = 100% | activation, % at 6 µM | 1,900 compounds, 66% hits | AID 588350;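 active = mean activation above the mean of solvent-only control wells plus 3 SD, cut at about 22% in these data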;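 note: counterscreen of GAA850 promoter hits where activity marks nonselective or luminescence artifacts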
# FXN GAA850 conf: confirmation of GAA850 frataxin (FXN) promoter activators. shares compounds with FXN GAA850 act. HEK293 lucGAA850 FXN promoter luciferase reporter, 24 h; 100% = activation by SAHA. activation, % at 6 µM. 1,900 compounds, 86% hits. AID 588351;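 active = mean activation above a set limit taken from the primary screen, cut at about 8% in these data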;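 note: 0% = DMSO wells and 100% = 10 µM SAHA wells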
# Numbers without * were called inactive; x = no result given.
SMILES,DAX1 inh-1,hgDAF-12 ag,ssDAF12 agonist,hcDAF12 agonist,DAX1 inh-2,FXN GAA850 act,GAA30 FXN cntr,FXN GAA850 conf
CCCN1CCN(C(c2cc3cc(OCC)ccc3[nH]c2=O)c2nnnn2C2CCCCC2)CC1 (stereo unspecified),2.6,1.9,-0.4,1.6,0.7,10.7*,16.9,7.9*
CCn1c(/N=C/c2ccccc2O)nc2ccccc21,0.1,2.9,-0.4,2.9,0.6,0.7,x,x
CC(=O)NC(c1cccc(F)c1)c1nc(-c2cc3ccccc3o2)cs1 (stereo unspecified),0.5,-0.7,-1.4,-2.5,x,2.0,x,x
CCOc1ccc(NC(=O)CCN2C(=O)c3cccc([N+](=O)[O-])c3C2=O)cc1,0.1,-2.4,-0.3,-0.6,1.4,-0.6,x,x
COC(=O)CN1C(c2ccc(Cl)cc2)=Nc2ccc(Cl)cc2C1c1ccccc1 (stereo unspecified),-0.3,-2.0,0.3,2.6,-0.5,13.3*,13.6,10.7*
COC(=O)C[C@H]1CC[C@H]2[C@H](COc3ccc(NS(=O)(=O)c4cccc(OC)c4)cc3C(=O)N2C)O1,-1.6,3.0,-0.5,-2.4,x,x,x,x
CC(C)Cn1cnc2c(SCc3ccccc3F)nc(N)nc21,1.1,9.3,-0.9,0.1,0.4,8.9*,94.6*,35.3*
CCN(CC)S(=O)(=O)c1ccc(Nc2nc3ccccc3n3nnnc23)cc1,-0.9,6.2,-0.9,1.0,-0.3,7.8*,90.4*,35.9*
CCCCC1(CC(=O)OCC)C(=O)N(c2ccccc2)N(c2ccccc2)C1=O,-0.2,-3.3,-1.4,-1.1,-2.2,9.1*,14.1,9.7*
CCCCNc1nc(N)nc(-c2cc(Cl)ccc2O)n1,2.2,10.1,-1.2,2.8,0.4,14.0*,132.8*,73.0*
CC(/C=C/c1ccco1)=N/NC(=O)Cc1cccs1,0.4,-1.7,-0.7,0.0,-0.6,8.2*,36.6*,17.5*
C[C@@H](/C=C/C(=O)OC(C)(C)C)Sc1ccc(C(C)(C)C)cc1,0.4,0.3,-1.6,-2.0,x,x,x,x
C/C(=N/OC(=O)c1ccc(C)cc1)c1cccs1,-0.2,0.8,-1.5,-1.7,-0.8,-0.3,x,x
C=CCn1c(N)c(C(=O)NCCC2=CCCCC2)sc1=S,1.1,4.5,-0.9,3.2,1.4,7.6*,92.3*,34.6*
Cc1nn2cc(-c3ncc(C(F)(F)F)cc3Cl)cnc2c1Br,1.5,13.1*,0.1,2.6,x,10.0*,54.1*,19.7*
Cc1ccc(O)c(N/C=C/C(=O)c2ccc(F)cc2)c1,-0.3,0.0,-1.5,0.0,3.2,10.7*,19.3,25.4*
COc1ccc(C(=O)/C=C/Nc2cccc(C)n2)cc1OC,1.8,10.8*,-0.1,1.3,2.3,11.2*,117.4*,46.0*
O=C(NCCc1ccccc1)c1coc(=O)c(Br)c1,0.0,-0.8,-0.6,-1.1,0.7,8.0*,-2.1,20.6*
COc1cc(C)ccc1OCc1cc(C(=O)N2CCC(c3ccc(F)cc3)C2)no1 (stereo unspecified),1.4,12.5*,0.8,5.1,2.8,8.9*,117.3*,35.4*
CCc1sc(C(=O)Nc2ccc3c(c2)OCCO3)cc1Br,7.1*,10.9*,0.1,1.8,1.4,8.0*,111.4*,41.4*
CS(=O)(=O)c1ccc(-c2nn[nH]n2)cc1,-0.5,-1.5,-0.8,0.2,0.4,-0.8,x,x
CCCCCc1c(C)nc(SCC(=O)O)[nH]c1=O,1.0,0.5,-1.4,-1.2,1.1,1.4,x,x
COC(=O)c1sccc1NC(=O)c1ccc2c(c1)OCO2,0.2,-3.1,-0.7,2.9,0.0,-0.2,x,x
O=C(O)Cc1c[nH]c2ccccc12,0.2,-3.6,-0.7,3.2,0.6,2.9,x,x
O=S1(=O)N[C@H](Cc2ccccc2)COc2cc(N3CCCC3)ccc21,0.7,-0.7,-0.5,-1.8,x,x,x,x
SMILES,DAX1 inh-1,hgDAF-12 ag,ssDAF12 agonist,hcDAF12 agonist,DAX1 inh-2,FXN GAA850 act,GAA30 FXN cntr,FXN GAA850 conf
COc1ccccc1C(=O)C1Nc2ccccc2-c2nnc(SC)nc2O1 (stereo unspecified),-0.5,1.3,-0.4,3.7,1.5,8.8*,15.8,5.5
O=C(NCCc1ccc(O)cc1)c1[nH]c(C(F)(F)F)nc1-c1ccccc1,1.7,0.4,-1.0,-1.7,x,x,x,x
COc1ccc(Cn2nnnc2C(c2cc3cc(C)cc(C)c3[nH]c2=O)N2CCOCC2)cc1 (stereo unspecified),0.4,0.6,-1.5,-1.4,0.4,8.1*,10.6,7.0
O=C(NCc1ccccn1)C(=O)Nc1ccccc1,1.3,7.3,-0.8,-2.3,1.6,2.5,x,x
CC1CCN(S(=O)(=O)c2ccc3c(c2)C(=NO)c2cc(S(=O)(=O)N4CCC(C)CC4)ccc2-3)CC1,-0.3,-0.5,-1.1,-0.3,0.0,10.8*,-71.0,29.9*
COc1ccc(NC(=O)CCCNS(=O)(=O)c2ccc3[nH]c(=O)oc3c2)cc1OC,-0.5,-2.2,-0.3,-0.7,x,x,x,x
C(=N\Nc1ccccn1)/c1c[nH]c2ccccc12,0.0,3.5,-0.7,1.8,1.4,7.7*,75.8*,36.5*
Cn1ccsc1=NC(=O)c1ccc(S(C)(=O)=O)c([N+](=O)[O-])c1,0.7,0.7,-0.9,-0.7,0.8,10.3*,73.2*,29.6*
CCCC1CCC(=NNS(=O)(=O)c2ccc(C)c([N+](=O)[O-])c2)CC1 (stereo unspecified),-0.2,2.4,-0.8,-0.7,-0.2,0.2,x,x
COc1ccc(NC(=O)CSCC(=O)Nc2cc(Cl)ccc2N2CCCC2)cc1,-1.5,-1.4,-1.0,-0.7,0.3,8.5*,8.6,5.6
CCOC(=O)[C@]12CCCC3=C1N(CCC3)C(=O)[C@@H](CC(=O)N1CCN(C(=O)C3CC3)CC1)C2,0.5,-1.3,-1.5,0.1,x,x,x,x
COc1ccc(-c2noc(-c3cccnc3)n2)cc1OC,1.6,8.9,-1.0,1.1,3.6,6.1,x,x
O=C1OC(Cc2ccccn2)C(O)=C1C1=NCCCN1 (stereo unspecified),1.2,2.9,-0.1,0.2,-0.8,-0.2,x,x
Cc1ccc(CC(=O)Nc2cc([N+](=O)[O-])ccc2F)cc1,-0.3,-0.8,-1.2,-1.7,-0.4,0.7,x,x
Cc1ccc2nc(Nc3ccc4[nH]c(=O)[nH]c4c3)c(-n3nc(C)cc3C)nc2c1,0.7,3.0,-0.8,1.2,0.1,9.1*,76.5*,29.4*

# Bioassay records deposited in PubChem by The Scripps Research Institute Molecular Screening Center.
